{"source": "PubChem BioAssay AID588436", "about": "(Broad Institute, 2011)", "note": "Hit rate of the full screen: of about 350,000 compounds, about 550 (0.16%) were called active. For the sample, actives were picked, then their nearest neighbours and some compounds at random. Values without a mark were called inactive. No stated cut-off is given here; in the data, active means activation mostly above about 9.7% (no sharp cut-off); inconclusive means no clear call, values can overlap the other calls; inactive means mostly below about 3.7%.", "data": [{"assay": "inducers of Vibrio cholerae quorum light production without autoinducers, primary screen, BH1578 luxS cqsA deficient, single point (AID 588436)", "settings": "V. cholerae BH1578 lux reporter, luminescence, 6 h, at 18.7 µM; stronger effect = higher value", "values": [{"smiles": "CCCc1nc2ccccc2c(C(=O)OCc2nnc(-c3cc(OC)c(OC)c(OC)c3)o2)c1CC", "activation": "-0.28%"}, {"smiles": "CC(=O)Nc1ccc(Oc2ccc3c(c2)C(=O)NC3=O)cc1", "activation": "0.165%"}, {"smiles": "COc1ccc(N2C(=O)NC(NS(=O)(=O)c3ccc(Cl)cc3)(C(F)(F)F)C2=O)cc1", "note": "(stereo not drawn)", "activation": "0.575%"}, {"smiles": "CCc1nc2c(OCCOc3ccccc3)cccn2c1N(C=O)Cc1ccc(OC)cc1", "activation": "4.55%"}, {"smiles": "Cc1onc(-c2ccccc2)c1C(=O)N1CCN(S(=O)(=O)c2ccccc2C(F)(F)F)CC1", "activation": "-0.206%"}, {"smiles": "Cn1c(C(=O)O)ccc1S(=O)(=O)N(Cc1ccccc1)Cc1ccccc1", "activation": "inactive"}, {"smiles": "Cc1c(C(=O)O)nnn1-c1nonc1N", "activation": "1.08%"}, {"smiles": "CC(=O)c1ccc(Cc2ncc(C(F)(F)F)cc2Cl)s1", "activation": "inactive"}, {"smiles": "CCCCC(=O)Nc1ccccc1N1CCN(c2ccc(F)cc2)CC1", "activation": "inactive"}, {"smiles": "O=S(=O)(c1cccc(C(F)(F)F)c1)N1CCN(c2cnccn2)CC1", "activation": "inactive"}, {"smiles": "COC(=O)C1=C(C)NC(=O)NC1/C=C/c1ccccc1", "note": "(stereo not drawn)", "activation": "33.3% (active)"}, {"smiles": "COc1ccc(OCCCC(=O)Nc2cccc(S(=O)(=O)N3CCCCCC3)c2)cc1", "activation": "-0.87%"}, {"smiles": "CC(=O)Cn1cnc2c(cnn2-c2ccccc2)c1=O", "activation": "inactive"}, {"smiles": "CCC(=O)N1c2ccc(S(=O)(=O)NCc3ccco3)cc2CC1C", "note": "(stereo not drawn)", "activation": "-0.345%"}, {"smiles": "COc1ccc(NC(=O)CN2C(=O)C(c3ccccc3)=NC23CCCCCC3)cc1OC", "activation": "-0.396%"}, {"smiles": "CCN(CC)S(=O)(=O)c1ccc2c3c(cccc13)C(=O)S2", "activation": "inactive"}, {"smiles": "Cc1ccsc1C(=O)N[C@@H](C)c1nnc2ccccn12", "activation": "-5.76%"}, {"smiles": "COc1ccc(N2CCN(C(=O)c3cn(C)c4ccc(S(=O)(=O)N5CCOCC5)cc4c3=O)CC2)cc1", "activation": "1.02%"}, {"smiles": "CC(C)CN(C(=O)Cn1c(=O)cnc2ccccc21)C1CCS(=O)(=O)C1", "note": "(stereo not drawn)", "activation": "-2.94%"}, {"smiles": "COc1ccc(Cl)cc1NC(=O)C1CC(=O)N(c2ccc(F)cc2)C1", "note": "(stereo not drawn)", "activation": "-0.72%"}, {"smiles": "COc1ccc(S(=O)(=O)N2CCN(c3cnccn3)CC2)cc1", "activation": "42.2% (active)"}, {"smiles": "CCN(CC(=O)NCc1ccc(Cl)cc1)C(=O)CSc1ccccc1", "activation": "39.3% (active)"}, {"smiles": "CCc1cccc2c(=O)c(C(=O)NCCCOC)c[nH]c12", "activation": "inactive"}, {"smiles": "Cc1oc2cc3oc(=O)ccc3cc2c1C", "activation": "-0.488%"}, {"smiles": "Cc1ncoc1C(=O)NCCC(c1ccccc1)c1ccccc1", "activation": "inactive"}, {"smiles": "O=C(Nc1ccc2oc(-c3ccccc3F)nc2c1)c1ccco1", "activation": "0.203%"}, {"smiles": "O=C(CN1CCC(O)(c2cccc(C(F)(F)F)c2)CC1)NCCc1ccccc1", "activation": "277% (active)"}, {"smiles": "CCCn1nnnc1NCc1ccc(OC)cc1", "activation": "495% (active)"}, {"smiles": "Cc1cc(NC(=O)CN2CCC(O)(c3cccc(F)c3)CC2)no1", "activation": "-11.8%"}, {"smiles": "O=C(CN1CCCCCC1)Nc1ccc(Br)cc1[N+](=O)[O-]", "activation": "45.8% (active)"}, {"smiles": "CC(C[N+](C)(C)C)OC(N)=O", "note": "(stereo not drawn)", "activation": "inactive"}, {"smiles": "CC(=O)Nc1cccc(-c2cc3nc(NCc4cccnc4)n(C)c(=O)c3s2)c1", "activation": "inactive"}, {"smiles": "NC(=O)c1nsc(C(=O)N(CC(=O)NCc2ccc(F)cc2)Cc2ccco2)c1N", "activation": "25% (active)"}, {"smiles": "NC(c1csc(NC(=O)Nc2cccc(C(F)(F)F)c2)n1)C1CCCCC1", "note": "(stereo not drawn)", "activation": "inactive"}, {"smiles": "CCCCNC(=O)C1CCCN(S(=O)(=O)c2ccc(S(=O)(=O)NCC(C)C)cc2)C1", "note": "(stereo not drawn)", "activation": "-0.448%"}, {"smiles": "CCCCNC(=O)Cn1nc(C)c(S(=O)(=O)N2CCOCC2)c1C", "activation": "inactive"}, {"smiles": "COc1ccc(OCc2cn3c(C)cc(C)nc3n2)cc1", "activation": "126% (active)"}, {"smiles": "Cc1onc(-c2ccccc2)c1C(=O)N1CCOCC1", "activation": "16.7% (active)"}, {"smiles": "Cc1nc(-c2ccc(Cl)cc2)sc1C(=O)CBr", "activation": "-3.57%"}, {"smiles": "Cc1nn(C)c(C)c1S(=O)(=O)N1CCC(CO)(Cc2ccc(Cl)cc2)CC1", "activation": "-0.416%"}, {"smiles": "CS(=O)(=O)N1CCCC(C(=O)Nc2ccccc2C(F)(F)F)C1", "note": "(stereo not drawn)", "activation": "-3.85%"}, {"smiles": "COCCNC(=O)c1ccc2c(c1)ncn2-c1ccc(C)c(Cl)c1", "activation": "inactive"}, {"smiles": "COc1ccc(CNc2nnnn2C)cc1", "activation": "25.8% (active)"}, {"smiles": "O=C(NCc1cccs1)c1ccc(CS(=O)Cc2ccccc2Cl)o1", "note": "(stereo not drawn)", "activation": "-3.95%"}, {"smiles": "COc1ccc2[nH]c(=O)c(CN(CC3CCCO3)C(=O)Nc3ccccc3)cc2c1", "note": "(stereo not drawn)", "activation": "-0.239%"}, {"smiles": "COc1ccc(N(CC(=O)NC2CCCCC2)C(=O)CNC(=O)c2ccco2)c(OC)c1", "activation": "16.7% (active)"}, {"smiles": "COC(CNC(=O)Cn1ncc2ccsc2c1=O)OC", "activation": "inactive"}, {"smiles": "CCOc1ccc(S(=O)(=O)N/N=C(\\C)c2ccc(Cl)c(Cl)c2Cl)cc1", "activation": "inactive"}, {"smiles": "Cc1cc(C(=O)OCC(=O)Nc2ccccc2Cl)c(C)o1", "activation": "11.9%"}, {"smiles": "O=C(CN1CCCCCC1)Nc1ccc(Br)cc1Br", "activation": "-7.69%"}, {"smiles": "COC(=O)Cc1ccc(OCC(=O)Nc2ccc(OC(F)(F)F)cc2)cc1", "activation": "-0.392%"}, {"smiles": "CC(CN1CCCCC1)c1ccccc1", "note": "(stereo not drawn)", "activation": "inactive"}, {"smiles": "Cc1cccc(-c2oc3ccc(-c4ccc5c(c4)OCO5)cc3c2C#Cc2cncn2C)c1", "activation": "-1.22%"}, {"smiles": "CC(C)c1ccc(NC(=O)CCN2C(=O)c3ccc([N+](=O)[O-])cc3C2=O)cc1", "activation": "-0.342%"}, {"smiles": "N#Cc1c(C(F)(F)F)cc(-c2ccccc2)nc1SCC(=O)N1CCOCC1", "activation": "-0.279%"}, {"smiles": "C/C(=N\\NS(=O)(=O)c1cccc([N+](=O)[O-])c1)c1cc2ccccc2o1", "activation": "-2.5%"}, {"smiles": "Cc1ccc(S(=O)(=O)NNC(=O)/C=C/c2cccc(F)c2)cc1", "activation": "inactive"}, {"smiles": "CC(C)(C)c1ccc(/C=C2\\Oc3c(ccc(O)c3CN3CCN(CCO)CC3)C2=O)cc1", "activation": "-0.166%"}, {"smiles": "COc1cccc(-n2c(N)cc(=O)nc2SCC(=O)Nc2cc(C)on2)c1", "activation": "0.462%"}, {"smiles": "CC(C)CC(N=C1NC(C)(C)Cc2ccccc21)C(=O)O", "note": "(stereo not drawn)", "activation": "-0.478%"}, {"smiles": "CCN(C[C@H]1N[C@@](CC)(C(=O)OC)[C@H]2C(=O)N(Cc3ccccc3)C(=O)[C@@H]12)S(=O)(=O)c1ccc(C(F)(F)F)cc1", "activation": "inactive"}, {"smiles": "Cc1ccc(C(=O)N/N=C/c2sc(=O)n(Cc3cccc(C(=O)O)c3)c2Cl)cc1", "activation": "0.645%"}, {"smiles": "O=C(O)CCSc1nnc(-c2ccccc2)n1-c1ccccc1", "activation": "4%"}, {"smiles": "C=CCC(C(=O)c1ccccc1)[N+](C)(C)CC=C", "note": "(stereo not drawn)", "activation": "inactive"}, {"smiles": "Cc1cccc(CN2CCC(n3nccc3NC(=O)c3ccccc3C)CC2)n1", "activation": "-0.82%"}, {"smiles": "CN(C)c1ccc(CNC23CN4CN(CN(C4)C2)C3)cc1", "activation": "54% (active)"}, {"smiles": "COC(=O)C1=C(C)N(c2ccc(C)cc2)/C(=C/c2ccc(O)cc2)C1=O", "activation": "-0.588%"}, {"smiles": "COc1cccc(CN(C)C(=O)CC23CC4CC(CC(C4)C2)C3)c1OC", "activation": "inactive"}, {"smiles": "COc1ccccc1C(=O)NCCn1cc(SCC(=O)NCc2ccco2)c2ccccc21", "activation": "-0.41%"}, {"smiles": "O=C(O)CCCCCCCCc1cn(CN2C(=O)c3ccccc3C2=O)nn1", "activation": "-0.601%"}, {"smiles": "Cc1sc2nc(COC(=O)C(NC(=O)c3ccc(Cl)cc3Cl)C(C)C)[nH]c(=O)c2c1C", "note": "(stereo not drawn)", "activation": "-0.176%"}, {"smiles": "O=C(C1CCCN(S(=O)(=O)c2ccccc2)C1)N1CCN(c2ccc(F)cc2)CC1", "note": "(stereo not drawn)", "activation": "inactive"}, {"smiles": "Cc1cccc(C(=O)OCC(=O)NC(C)C2CC3CCC2C3)c1O", "note": "(stereo not drawn)", "activation": "inactive"}]}]}
